# Experimental data from the supplement of paper PMC10037445.
# In all, about 2,900 compounds were measured (“NF-kB SEAP reporter activity, fold change vs agonist alone”: median about 0.99, highest 2% from about 2.6 on). The full list was thinned out, with the highest values kept by preference.
# Columns and labels:
# RAW-Dual [1] = assay: NF-kB SEAP reporter activity, fold change vs agonist alone; cytotoxicity flag (confluency mask): not cytotoxic; higher = enhanced NF-kB activity
# Summary of the method: (§1)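 Reporter activity is given as fold change relative to agonist-alone wells. To measure it, 50 nL of library stock was pin-tooled onto RAW-Dual macrophages (50,000 cells/well, DMEM, 384-well plates), a PRR agonist followed 1 h later, and cells stayed at 37 °C, 5% CO2. Twenty hours on, supernatant was assayed for IRF (QuantiLuc luminescence) and NF-κB (QuantiBlue, 620 nm absorbance), and wells under 70% of agonist-control IncuCyte confluency in both mask sets were marked cytotoxic.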
# RAW-Dual [2] = assay: NF-kB SEAP reporter activity, fold change vs agonist alone; higher = enhanced NF-kB activity
# Summary of the method: as §1
# RAW-Dual [3] = assay: NF-kB SEAP reporter activity, fold change vs agonist alone; cytotoxicity flag (confluency mask): cytotoxic (confluency <70% of control); higher = enhanced NF-kB activity
# Summary of the method: as §1
# [4] = agonist: ODN 1826 (TLR9) 0.5 ug/mL
# [5] = agonist: Pam2CSK4 (TLR2/6) 0.1 ug/mL
# [6] = agonist: Pam3CSK4 (TLR2/1) 0.1 ug/mL
# [7] = library stock concentration (final ~1000-fold dilution): 10 mM, cytotoxicity flag (confluency mask): not cytotoxic, agonist: Imiquimod (TLR7) […]
# [8] = library stock concentration (final ~1000-fold dilution): 10 mM, cytotoxicity flag (confluency mask): not cytotoxic, agonist: MPLA (TLR4) […]
# [9] = library stock concentration (final ~1000-fold dilution): 10 mM water, cytotoxicity flag (confluency mask): not cytotoxic, agonist: Imiquimod (TLR7) […]
# [10] = library stock concentration (final ~1000-fold dilution): 10 mM water, cytotoxicity flag (confluency mask): not cytotoxic, agonist: MPLA (TLR4) […]
compound,measurement,setting,value
O=C(/C=C/c1ccc(O)c(O)c1)O[C@@H]1CC(O)(C(=O)O)C[C@@H](OC(=O)/C=C/c2ccc(O)c(O)c2)C1O (stereo partly drawn) (library stock concentration (final ~1000-fold dilution): 10 mM),NF-kB SEAP reporter activity,RAW-Dual [1]; agonist: LPS (TLR4) 0.1 ug/mL,1.24
same,NF-kB SEAP reporter activity,RAW-Dual [1]; [4],1.04
same,NF-kB SEAP reporter activity,RAW-Dual [1]; [5],1.11
same,NF-kB SEAP reporter activity,RAW-Dual [1]; [6],1.18
O=C(/C=C/c1ccc(O)c(O)c1)O[C@@H]1CC(O)(C(=O)O)C[C@@H](OC(=O)/C=C/c2ccc(O)c(O)c2)C1O (stereo partly drawn),NF-kB SEAP reporter activity,RAW-Dual [2]; [7],0.841
same,NF-kB SEAP reporter activity,RAW-Dual [2]; [8],1.01
CC(C)NC(=O)C1CCC(n2c(=NC(=O)c3ccc(F)cc3)[nH]c3ccc(CN4CCC(C(C)(C)O)CC4)cc32)CC1 (stereo not drawn),NF-kB SEAP reporter activity,RAW-Dual [2]; [7],1.44
same,NF-kB SEAP reporter activity,RAW-Dual [2]; [8],0.822
CC(C)NC(=O)C1CCC(n2c(=NC(=O)c3ccc(F)cc3)[nH]c3ccc(CN4CCC(C(C)(C)O)CC4)cc32)CC1 (stereo not drawn) (library stock concentration (final ~1000-fold dilution): 10 mM),NF-kB SEAP reporter activity,RAW-Dual [1]; agonist: LPS (TLR4) 0.1 ug/mL,1.17
same,NF-kB SEAP reporter activity,RAW-Dual [1]; [4],0.713
same,NF-kB SEAP reporter activity,RAW-Dual [1]; [5],1.24
same,NF-kB SEAP reporter activity,RAW-Dual [1]; [6],2.16
Cc1cc(Nc2cc(Cl)nc(Oc3ccc([N+](=O)[O-])cc3)n2)n[nH]1,NF-kB SEAP reporter activity,RAW-Dual [2]; [7],1.24
same,NF-kB SEAP reporter activity,RAW-Dual [2]; [8],2.16
Cc1cc(Nc2nc(NC(C)c3ccc(F)cc3)c(C#N)cc2F)n[nH]1 (stereo not drawn),NF-kB SEAP reporter activity,RAW-Dual [2]; [7],1
same,NF-kB SEAP reporter activity,RAW-Dual [2]; [8],0.984
Cc1cc(Nc2nc(NC(C)c3ccc(F)cc3)c(C#N)cc2F)n[nH]1 (stereo not drawn) (library stock concentration (final ~1000-fold dilution): 10 mM),NF-kB SEAP reporter activity,RAW-Dual [1]; agonist: LPS (TLR4) 0.1 ug/mL,1.87
same,NF-kB SEAP reporter activity,RAW-Dual [1]; [4],0.965
same,NF-kB SEAP reporter activity,RAW-Dual [1]; [5],1.44
same,NF-kB SEAP reporter activity,RAW-Dual [1]; [6],0.993
Cc1cc(Nc2cc(Cl)nc(Oc3ccc([N+](=O)[O-])cc3)n2)n[nH]1 (library stock concentration (final ~1000-fold dilution): 10 mM),NF-kB SEAP reporter activity,RAW-Dual [1]; agonist: LPS (TLR4) 0.1 ug/mL,3.28
same,NF-kB SEAP reporter activity,RAW-Dual [1]; [4],2.32
same,NF-kB SEAP reporter activity,RAW-Dual [1]; [5],1.82
same,NF-kB SEAP reporter activity,RAW-Dual [1]; [6],2.92
O=C(O)[C@H](O)Cc1ccc(O)c(O)c1,NF-kB SEAP reporter activity,RAW-Dual [2]; [9],0.919
same,NF-kB SEAP reporter activity,RAW-Dual [2]; [10],1.04
O=C(O)[C@H](O)Cc1ccc(O)c(O)c1 (library stock concentration (final ~1000-fold dilution): 10 mM water),NF-kB SEAP reporter activity,RAW-Dual [1]; agonist: LPS (TLR4) 0.1 ug/mL,1.19
same,NF-kB SEAP reporter activity,RAW-Dual [1]; [4],1.22
same,NF-kB SEAP reporter activity,RAW-Dual [1]; [5],1.1
same,NF-kB SEAP reporter activity,RAW-Dual [1]; [6],1
COc1nc2ccc(Br)cc2cc1C(c1ccccc1)C(O)(CCN(C)C)c1cccc2ccccc12 (stereo not drawn),NF-kB SEAP reporter activity,RAW-Dual [2]; [7],0.771
same,NF-kB SEAP reporter activity,RAW-Dual [2]; [8],0.783
COc1nc2ccc(Br)cc2cc1C(c1ccccc1)C(O)(CCN(C)C)c1cccc2ccccc12 (stereo not drawn) (library stock concentration (final ~1000-fold dilution): 10 mM),NF-kB SEAP reporter activity,RAW-Dual [1]; agonist: LPS (TLR4) 0.1 ug/mL,0.761
same,NF-kB SEAP reporter activity,RAW-Dual [1]; [4],0.86
same,NF-kB SEAP reporter activity,RAW-Dual [1]; [5],0.78
same,NF-kB SEAP reporter activity,RAW-Dual [1]; [6],0.531
NCC1OC(OC2C(CO)OC(OC3C(O)C(N)CC(N)C3OC3OC(CO)C(O)C(O)C3N)C2O)C(N)C(O)C1O.O=S(=O)(O)O (stereo not drawn) (library stock concentration (final ~1000-fold dilution): 10 mM water),NF-kB SEAP reporter activity,RAW-Dual [1]; agonist: LPS (TLR4) 0.1 ug/mL,1.05
same,NF-kB SEAP reporter activity,RAW-Dual [1]; [4],1.24
same,NF-kB SEAP reporter activity,RAW-Dual [1]; [5],1.27
same,NF-kB SEAP reporter activity,RAW-Dual [1]; [6],1.03
NCC1OC(OC2C(CO)OC(OC3C(O)C(N)CC(N)C3OC3OC(CO)C(O)C(O)C3N)C2O)C(N)C(O)C1O.O=S(=O)(O)O (stereo not drawn),NF-kB SEAP reporter activity,RAW-Dual [2]; [9],0.946
same,NF-kB SEAP reporter activity,RAW-Dual [2]; [10],1.03
CC(C)(C)NCC(O)COc1ccccc1C1CCCC1.CC(C)(C)NCC(O)COc1ccccc1C1CCCC1.O=S(=O)(O)O (stereo not drawn),NF-kB SEAP reporter activity,RAW-Dual [2]; [7],1.29
same,NF-kB SEAP reporter activity,RAW-Dual [2]; [8],1.32
CC(C)(C)NCC(O)COc1ccccc1C1CCCC1.CC(C)(C)NCC(O)COc1ccccc1C1CCCC1.O=S(=O)(O)O (stereo not drawn) (library stock concentration (final ~1000-fold dilution): 10 mM),NF-kB SEAP reporter activity,RAW-Dual [1]; agonist: LPS (TLR4) 0.1 ug/mL,0.844
same,NF-kB SEAP reporter activity,RAW-Dual [1]; [4],1.08
same,NF-kB SEAP reporter activity,RAW-Dual [1]; [5],0.857
same,NF-kB SEAP reporter activity,RAW-Dual [1]; [6],0.842
CN1CCc2c(c3ccccc3n2Cc2ccc(C(=O)NO)cc2)C1 (library stock concentration (final ~1000-fold dilution): 10 mM),NF-kB SEAP reporter activity,RAW-Dual [1]; agonist: LPS (TLR4) 0.1 ug/mL,1.15
same,NF-kB SEAP reporter activity,RAW-Dual [1]; [4],1.21
same,NF-kB SEAP reporter activity,RAW-Dual [1]; [5],0.779
same,NF-kB SEAP reporter activity,RAW-Dual [1]; [6],1.15
CN1CCc2c(c3ccccc3n2Cc2ccccc2)C1.CN1CCc2c(c3ccccc3n2Cc2ccccc2)C1.O=S(=O)(O)c1cccc2c(S(=O)(=O)O)cccc12,NF-kB SEAP reporter activity,"RAW-Dual [2]; library stock concentration (final ~1000-fold dilution): 2 mM, cytotoxicity flag (confluency mask): not cytotoxic, agonist: MPLA (TLR4) […]",1.15
CN1CCc2c(c3ccccc3n2Cc2ccc(C(=O)NO)cc2)C1.Cl (library stock concentration (final ~1000-fold dilution): 10 mM),NF-kB SEAP reporter activity,RAW-Dual [1]; agonist: LPS (TLR4) 0.1 ug/mL,5.1
same,NF-kB SEAP reporter activity,RAW-Dual [1]; [4],1.71
same,NF-kB SEAP reporter activity,RAW-Dual [1]; [5],1.08
same,NF-kB SEAP reporter activity,RAW-Dual [1]; [6],1.59
CN1CCc2c(c3ccccc3n2Cc2ccc(C(=O)NO)cc2)C1,NF-kB SEAP reporter activity,RAW-Dual [2]; [7],1
same,NF-kB SEAP reporter activity,RAW-Dual [2]; [8],1.11
CN1CCc2c(c3ccccc3n2Cc2ccc(C(=O)NO)cc2)C1.Cl,NF-kB SEAP reporter activity,RAW-Dual [2]; [7],2.44
same,NF-kB SEAP reporter activity,RAW-Dual [2]; [8],2.55
CN1CCc2c(c3ccccc3n2Cc2ccccc2)C1.CN1CCc2c(c3ccccc3n2Cc2ccccc2)C1.O=S(=O)(O)c1cccc2c(S(=O)(=O)O)cccc12 (library stock concentration (final ~1000-fold dilution): 2 mM),NF-kB SEAP reporter activity,RAW-Dual [1]; agonist: LPS (TLR4) 0.1 ug/mL,1.29
same,NF-kB SEAP reporter activity,RAW-Dual [1]; [4],0.722
same,NF-kB SEAP reporter activity,RAW-Dual [1]; [5],0.952
same,NF-kB SEAP reporter activity,RAW-Dual [1]; [6],0.958
CC(C)N(CCC(=O)c1ccc2ccccc2c1)Cc1ccccc1.Cl (library stock concentration (final ~1000-fold dilution): 10 mM),NF-kB SEAP reporter activity,RAW-Dual [3]; agonist: LPS (TLR4) 0.1 ug/mL,0.45
same,NF-kB SEAP reporter activity,RAW-Dual [3]; [4],0.518
same,NF-kB SEAP reporter activity,RAW-Dual [3]; [5],0.615
same,NF-kB SEAP reporter activity,RAW-Dual [3]; [6],0.442
CC(C)N(CCC(=O)c1ccc2ccccc2c1)Cc1ccccc1.Cl,NF-kB SEAP reporter activity,"RAW-Dual [2]; library stock concentration (final ~1000-fold dilution): 10 mM, cytotoxicity flag (confluency mask): cytotoxic (confluency <70% of control), agonist: Imiquimod (TLR7) […]",1.07
same,NF-kB SEAP reporter activity,"RAW-Dual [2]; library stock concentration (final ~1000-fold dilution): 10 mM, cytotoxicity flag (confluency mask): cytotoxic (confluency <70% of control), agonist: MPLA (TLR4) […]",0.507
Cc1cc(Nc2ccc(NC(=O)c3ccc(Nc4ccnc5ccccc45)cc3)cc2)nc(N)n1,NF-kB SEAP reporter activity,RAW-Dual [2]; [7],1.31
same,NF-kB SEAP reporter activity,RAW-Dual [2]; [8],2.36
